Most compounds without a hit are left out; they make up all but 10% or so of the library.
PNC inhibitor: High Content Assay for Compounds that inhibit the Assembly of the Perinucleolar Compartment | PC3M PTB-GFP, PNC prevalence imaging, 16 h; stronger effect = lower value | activity change (PNC), negative = inhibition, % at 10 µM | hit rate 3.1% among 140,000 | AID 2417, 2010;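 active = readout at or below -70, meaning at least 70% loss of cells showing the perinucleolar compartment, a nuclear body marking cancer cells; inconclusive = readout between -30 and a set limit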
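PC3M cells stably expressing PTB-GFP, 750–1000 cells/well, treated 16 h at 37 °C with compound (23 nl of library stock), in duplicate. After paraformaldehyde fixation and Hoechst stain, imaged at 20x; PNC prevalence scored by image analysis.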
HPGD inh: qHTS Assay for Inhibitors of HPGD (15-Hydroxyprostaglandin Dehydrogenase); hit rate 4.3% among 150,000; purified HPGD, NADH fluorescence kinetic, PGE2 substrate; AID 894, 2007; 15-hydroxyprostaglandin dehydrogenase [NAD(+)] (Homo sapiens), P15428; Potency, µM, usual class: inhibitors
Target sequence (P15428 whole entry, looked up): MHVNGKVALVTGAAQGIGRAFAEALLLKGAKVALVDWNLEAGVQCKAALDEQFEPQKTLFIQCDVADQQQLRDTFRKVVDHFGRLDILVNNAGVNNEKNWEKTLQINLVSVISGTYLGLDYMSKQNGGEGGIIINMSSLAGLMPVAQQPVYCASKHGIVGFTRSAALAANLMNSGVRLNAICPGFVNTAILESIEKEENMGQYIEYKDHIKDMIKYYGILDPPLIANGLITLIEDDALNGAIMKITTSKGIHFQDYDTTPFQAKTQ
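NADH formation kinetics: reaction with 30 uM PGE2 and 1 mM NAD+ (final), 20 nM enzyme, Tris-HCl pH 8 with Tween 20, after 15 min compound preincubation at room temperature. Fluorescence change, last versus first of five reads.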
Lamin A splicing: qHTS Assay for Modulators of Lamin A Splicing; HeLa LMNA splicing GFP/RFP minigene ratio, 48 h; Potency, µM (titrated, usually from 46.1 µM), actives largely listed as inhibitors; hit rate 0.01% among 200,000; AID 1487, 2009; active = well fitted inhibition curve with a large enough effect in the signal ratio, with a control signal flat, not every such curve was filed as active; inconclusive = small, poorly fitted or top-dose-only effect, or effect the other way, or a change in a side signal; the % refers to the signal ratio
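S3 HeLa cells stably expressing lamin A-EGFP splicing minigene plus DsRed2, 600 cells/well, 48 h compound exposure at 37C. Laser-scanning cytometry; analysed as GFP (500-530 nm)/RFP (575-640 nm) total intensity ratio; 0.5% DMSO vehicle.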
ALDH1A1 block: qHTS Assay for Inhibitors of Aldehyde Dehydrogenase 1 (ALDH1A1). Purified ALDH1A1, NADH fluorescence, propionaldehyde substrate. hit rate 7.3% among 220,000. Aldehyde dehydrogenase 1A1 (Homo sapiens), P00352. Potency, µM (series often up to 75.3 µM), hits mostly inhibitors. AID 1030, 2008
KinaseGlo FLuc: Counterscreen for Luciferase (Kinase-Glo TM) Inhibition; Luciferin 4-monooxygenase (Photuris pensylvanica), Q27757; Kinase-Glo luciferase, ATP luminescence, 8 min; Potency, µM (doses to about 38.3 µM), usual class: inhibitors; hit rate 0.28% among 200,000; AID 1379, 2008; active = well fitted inhibition curve with a large enough effect; inconclusive = small, poorly fitted or top-dose-only effect; also: nearly all actives have a fitted effect of over 60% in size
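Compound is pinned into ATP-containing buffer (10 uM ATP, imidazole pH 7.2, 7 mM MgCl2). Kinase-Glo luciferase reagent is then added. Light output is recorded following an 8-min room-temperature incubation.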
Large screens that a line does not name were inactive. Unless noted, calls follow the shape of the dose curve; as a rule, active = well fitted inhibition curve with a large enough effect (not every such curve was filed as active); inconclusive = small, poorly fitted or top-dose-only effect, or another doubt; inactive = no such curve, though single readings can be large or run the other way.

COC(=O)[C@H](COC(C)(C)C)NC(=O)O[C@H]1C(=O)c2cc(OC)ccc2O[C@@H]1c1ccc(OC)c(Br)c1	none (no result: PNC inhibitor, Lamin A splicing)
CC(C)c1nn2c(=O)cc(COC(=O)c3ccccc3NC(=O)c3cccc(Cl)c3)nc2s1	none (no result: PNC inhibitor, HPGD inh, ALDH1A1 block, KinaseGlo FLuc)
CC(=O)Oc1ccc(N2C(=O)C3C4C=CC(CO)(O4)C3C2=O)cc1 (stereo not given)	HPGD inh 22.4µM, ALDH1A1 block 0.708µM
CCOc1ccc2nc(SCC(=O)Nc3ccc4c(c3)OCO4)sc2c1	Lamin A splicing inconclusive
CCN(CC)c1nc2c(s1)C(=O)NCCC2	ALDH1A1 block inconclusive
C=CCOC(=O)N[C@@H](c1ccc(Br)cc1)C(C(C)=O)C(C)=O	none (no result: PNC inhibitor, Lamin A splicing)
CC(C)C(OC(=O)c1cc2sccc2n1C)C(=O)NCC1CCCO1 (stereo not given)	Lamin A splicing inconclusive
N#Cc1ccccc1NC(=O)CNc1ccccc1N1CCCCC1	ALDH1A1 block 32µM
CCOC(=O)N1CCN(CC(O)COc2ccccc2C(C)C)CC1 (stereo not given)	none
COc1ccccc1CNC(=O)c1cccc(-c2ccccc2OC)n1	HPGD inh 7.9µM, ALDH1A1 block 32µM (no result: PNC inhibitor, Lamin A splicing)
CCn1c(SCC(=O)Nc2nonc2C)nnc1-c1ccco1	HPGD inh inconclusive, ALDH1A1 block 14µM
CCN(CC)Cc1nc2c(c(=O)[nH]1)C1(CCCCC1)Cc1ccccc1-2	PNC inhibitor inconclusive, ALDH1A1 block 25.1µM
CC(C)C1CC(CCNCc2ccc(N(C)C)cc2)(c2ccccc2)CCO1 (stereo not given)	ALDH1A1 block 20µM (no result: HPGD inh, KinaseGlo FLuc)
COCC(=O)N1CCC2(CC1)CCN(c1ccncc1)CC2	none (no result: PNC inhibitor, Lamin A splicing)
Cc1ccc(Cc2c(C)nn(-c3nc(C)c(C(=O)N4CCCCC4C)s3)c2C)cc1 (stereo not given)	none (no result: PNC inhibitor, HPGD inh, ALDH1A1 block, KinaseGlo FLuc)
c1ccc(-c2cnc(-c3ccc(-c4ncc(-c5ccccc5)o4)cc3)o2)cc1	none (no result: PNC inhibitor, Lamin A splicing)
CCC1SC2=NC(C)=C(C(=O)OC)C(c3ccc(C)cc3)N2C1=O (stereo not given)	PNC inhibitor inconclusive, ALDH1A1 block 14µM
O=C(/C=C/c1c(Cl)cccc1Cl)n1cccn1	PNC inhibitor -95
O=c1c2c(ncn2C2CCCC2)n(Cc2ccccc2)c(=O)n1CCOc1ccccc1	Lamin A splicing inconclusive
CC1(C)CC(=O)C(C(c2ccncc2)C2C(=O)CC(C)(C)CC2=O)C(=O)C1	PNC inhibitor -87
CCCc1[nH]nc2c1C(c1ccccc1OCC)C(C#N)=C(N)O2 (stereo not given)	PNC inhibitor inconclusive
Cc1ccc(CNC(=O)C2CCN(S(=O)(=O)c3cn(C)cn3)CC2)cc1	none (no result: PNC inhibitor, HPGD inh, ALDH1A1 block, KinaseGlo FLuc)
Cc1ccc(/C=N/c2sc(Cc3ccccc3)c(C)c2C(N)=O)o1	ALDH1A1 block inconclusive
CCOc1cccc(/C(O)=C2/C(=O)C(=O)N(CCN3CCOCC3)C2c2ccncc2)c1 (stereo not given)	ALDH1A1 block 22µM (no result: PNC inhibitor, HPGD inh, Lamin A splicing)
COc1cc2cc(C(=O)O)[nH]c2c(OC)c1OC	PNC inhibitor -97, HPGD inh inconclusive, Lamin A splicing inconclusive, ALDH1A1 block inconclusive
COc1ccc(C(=O)N/N=C/c2ccc(OC)c(OS(=O)(=O)c3ccccc3)c2)cc1	Lamin A splicing inconclusive, ALDH1A1 block 10µM
COc1ccc(/C=N/NC(=O)c2cccnc2)cc1COc1ccc([N+](=O)[O-])c(C)c1	ALDH1A1 block 10µM (no result: PNC inhibitor, HPGD inh, Lamin A splicing, KinaseGlo FLuc)
COc1ccc(N2C(=O)S[C@@H]3CS(=O)(=O)C[C@@H]32)cc1	PNC inhibitor -113
CCCCOC(=O)c1ccc(Nc2ncnc3[nH]ncc23)cc1	none (no result: PNC inhibitor, HPGD inh, ALDH1A1 block, KinaseGlo FLuc)
Cc1ccc(NC(=S)N/N=C2\CCCCC2C)cc1 (stereo not given)	ALDH1A1 block inconclusive (no result: PNC inhibitor, HPGD inh)
CCOC(=O)C1CCN(C(=O)CCCOc2ccccc2)CC1	ALDH1A1 block inconclusive
Cc1cccc(C)c1NC(=O)Cn1c(=O)n(CCCC(=O)NCc2ccco2)c(=O)c2sccc21	PNC inhibitor -91, Lamin A splicing inconclusive, ALDH1A1 block inconclusive (no result: HPGD inh, KinaseGlo FLuc)
CCOc1ccc(Nc2ncnc3c2cnn3Cc2ccccc2)cc1	HPGD inh inconclusive, ALDH1A1 block 11µM
CN(C)S(=O)(=O)c1ccc(C(=O)OCC(=O)NCc2ccco2)cc1	ALDH1A1 block 15µM (no result: PNC inhibitor, HPGD inh)
Cc1c(Cc2ccccc2)sc(NC(=O)C(C)(C)C)c1C(N)=O	ALDH1A1 block 8.9µM (no result: PNC inhibitor, HPGD inh, Lamin A splicing)

Compound activity deposited in PubChem BioAssay by National Center for Advancing Translational Sciences (NCATS).
